Screening data: PubChem, National Center for Advancing Translational Sciences (NCATS)
A selection: hits, their analogues and other compounds. The true share with any hit is near 8.1%.
Sfp PPTase inh: Sfp phosphopantetheinyl transferase inhibition; Potency, µM, without a hit: largest response in the series, negative = inhibition, hits mostly inhibitors; 310,000 compounds, 3.5% hits; Biochemical Sfp PPTase activity, qHTS; Q9F4F7; AID 1490;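 note: the enzyme is Sfp with the accession as filed and its product quenches rhodamine fluorescence; 0% = enzyme reaction without inhibitor and -100% = no enzyme wells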
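Sfp 15 nM + cpd, 15 min RT; start w/ rhodamine-CoA 5 uM, BHQ-2-YbbR 12.5 uM (final); 50 mM Hepes pH 7.6, 10 mM MgCl2, 0.01% NP-40, 0.01% BSA; read 525/598 nm at 0 and 30 min.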
Gal4-VP16 FLuc: counter-screen for ROR gamma inhibitors: Gal4-VP16 reporter | Drosophila S2 Gal4-VP16 UAS-luciferase, luminescence, 20 h | Potency, µM (doses to about 53.6 µM), without a hit: top-dose activity, negative = inhibition, actives largely listed as inhibitors | 310,000 compounds, 3.5% hits | AID 2546;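 note: Gal4-VP16 expression switched on by copper sulfate through the metallothionein promoter; % is set by controls: 0 for no effect and ±100 for the full control effect; nearly all actives have a fitted effect of over 50% in size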
PINK1 expr mod: modulators of PINK1 expression; PINK1 immunofluorescence, high-content cytometry, 24 h; Potency, µM (highest dose often 76.6 µM), for inactives: at the top dose activation (PINK1 increase), most hits filed as activators; 410,000 compounds, 0.2% hits; active = well fitted activation curve with a large enough effect; inconclusive = small, poorly fitted or top-dose-only effect; cell line not stated here; note: % of control where 0% means no effect; nearly all actives have a fitted effect of over 65% in size
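PINK1 protein, normally rapidly degraded, was detected by immunofluorescence after 24 hour compound treatment of a stable cell line. Titration data (5 concentrations) came from laser-scanning cytometry, with CCCP-treated wells as controls.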
RORg inh: ROR gamma (mouse) transcription inhibition; P51450; Drosophila S2 Gal4-RORgamma UAS-luciferase reporter, 20 h; Potency, µM (doses to about 53.6 µM), without a hit: top-dose activity change, negative = inhibition, actives largely listed as inhibitors; 310,000 compounds, 5.4% hits; note: % is set by controls: 0 for no effect and ±100 for the full control effect; nearly all actives have a fitted effect of over 60% in size
Target sequence (P51450 whole entry, looked up, the tested form may be a part): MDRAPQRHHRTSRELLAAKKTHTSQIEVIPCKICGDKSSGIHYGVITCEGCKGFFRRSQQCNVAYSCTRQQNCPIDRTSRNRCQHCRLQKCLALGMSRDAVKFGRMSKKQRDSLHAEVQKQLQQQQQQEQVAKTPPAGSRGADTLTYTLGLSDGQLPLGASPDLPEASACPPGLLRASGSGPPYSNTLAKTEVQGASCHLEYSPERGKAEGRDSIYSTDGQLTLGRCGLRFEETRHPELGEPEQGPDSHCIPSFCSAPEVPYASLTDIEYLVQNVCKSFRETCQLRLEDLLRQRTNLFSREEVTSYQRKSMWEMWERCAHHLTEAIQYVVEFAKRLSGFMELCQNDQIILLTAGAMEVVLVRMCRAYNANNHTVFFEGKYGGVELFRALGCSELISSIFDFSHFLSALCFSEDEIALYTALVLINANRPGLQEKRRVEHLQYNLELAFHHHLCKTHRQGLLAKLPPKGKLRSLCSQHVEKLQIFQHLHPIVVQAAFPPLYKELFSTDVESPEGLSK
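Schneider cells (Drosophila), stable Gal4 DBD–ROR gamma + UAS-luc; 1 hr cmpd preincubation; Cu2+ induction 700 uM final; 20 hr ambient; luminescence.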
ClpP mod: qHTS Assay for Activators of ClpP; purified B. subtilis ClpP, FRET peptide cleavage, 20 min; 340,000 compounds, 1.9% hits; Potency, µM (top dose mostly 57.5 µM), without a hit: at the top dose activity change, negative = active; AID 651965, 2013; active = well fitted falling curve with a large enough effect; inconclusive = small, poorly fitted or top-dose-only effect; inactive = no such curve, though single readings can be large or run the other way; note: the source files actives as falling curves though it sought activators and does not explain the sign; nearly all actives have a fitted effect of over 65% in size
Target sequence (P80244 whole entry, looked up): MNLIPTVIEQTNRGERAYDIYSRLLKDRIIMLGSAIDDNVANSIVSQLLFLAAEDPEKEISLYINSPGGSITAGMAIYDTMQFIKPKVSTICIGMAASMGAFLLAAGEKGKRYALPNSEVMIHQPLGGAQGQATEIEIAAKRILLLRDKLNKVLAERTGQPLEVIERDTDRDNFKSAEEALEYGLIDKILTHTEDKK
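Buffer: 100 mM Tris/HCl pH8, 100 mM KCl, 0.05% low protease BSA, 2.5% glycerol, 0.01% Tween-20. ClpP 10 microg/mL final; 20 min RT; delta FRET normalized to ADEP and DMSO controls.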
Epigenetic reg: epigenetic control regulation, reporter derepression. murine LDR cells, GFP reporter derepression, 30 h. Potency, µM (titrated, usually from 53.9 µM), without a hit: top-dose GFP activation, actives largely listed as activators. 280,000 compounds, 0.2% hits. AID 1865; note: % of control where 0% means no effect; nearly all actives have a fitted effect of over 60% in size
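GFP-positive cell count by laser-scanning cytometry (objects 20–120 um) after 30 h, 37 C compound exposure of murine LDR cells; reporter is CMV-GFP integrated at a silenced locus, inducible by HDAC or DNMT inhibitors.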
* marks the source's active call; other numbers are inactive results; ? = inconclusive; . = no result shown; [ ] = another dose, or the depositor's remark. Unless noted, calls come from the whole dose curve; as a rule, active = well fitted curve in the direction sought with a large enough effect; inconclusive = small, poorly fitted or top-dose-only effect, or another doubt; inactive = no such curve, though single readings can be large; an effect the other way counts as inactive or inconclusive. Potency is the fitted concentration of half-maximal effect.

SMILES | Sfp PPTase inh | Gal4-VP16 FLuc | PINK1 expr mod | RORg inh | ClpP mod | Epigenetic reg
COc1ccc(-c2csc(NC3=NCCCCC3)n2)cc1 | -16.5% | 21.3% | -0.9% | -7.4% | 0.8% | 1.9%
CCC(CO)n1c(=S)[nH]c2cc(OC)c(OC)cc2c1=O (stereo not drawn) | -29.6% | ? | 0.2% | 11.2µM* | -1.3% | 1.1%
COc1ccc(NC(=O)C(=O)N/N=C\c2ccc(CNC(=O)C(=O)Nc3ccc(C)c(C)c3)o2)c(OC)c1 | 2.2% | 3.16µM* | -0.1% | 11.0%[1.91 µM] | . | .
COc1ccc(CC(=O)NNC(=O)CSc2nc(C)c(C)c(=O)[nH]2)cc1 | 89.1µM* | -7.6% | -1.5% | -11.2% | . | -0.3%
CSc1nc(Sc2ccccc2Cl)c2ccccc2n1 | -25.8% | 5.4% | 3.4% | ? | 31.6µM* | 0.0%
Cn1/c(=N/NC(=O)c2cccc(OC(F)F)c2)sc2ccccc21 | 4.5% | 14.1µM* | -1.1% | 10µM* | -2.9% | 0.0%
Cc1ccc(-c2cc(-c3ccc4c(c3)NC(=O)CO4)nc3c2COc2ccccc2-3)cc1 | . | . | 1.2% | . | -10.8% | 2.2%
CCOC(=O)c1c(N)sc2c1CCSC2 | -28.7% | 0.7% | 0.2% | -12.0% | -10.8% | 4.1%
CC12CCCC(=O)C1CCC(=Cc1ccco1)C2=O (stereo not drawn) | . | . | -0.9% | . | -1.1% | .
O=C(NNc1nc2c(F)cccc2s1)c1cc(=O)c2ccccc2o1 | -15.4% | ? | 1.9% | 10µM* | 0.7% | -0.2%
COc1cccc2sc(NNC(=O)C3COc4ccccc4O3)nc12 (stereo not drawn) | 79.4µM* | 9.6% | 1.9% | 3.55µM* | . | -2.1%
COc1ccc(Nc2nc(C)cc(-c3cc(-c4ccccc4)on3)n2)cc1 | . | . | 6.2% | . | 28.2µM* | .
N=c1c(C(=O)NCc2ccco2)cc2c(=O)n3ccccc3nc2n1Cc1ccc(Cl)cc1 | 50.1µM* | 9.0% | -2.7% | -1.0% | ? | 7.08µM*
COc1ccc2c(C)nc(Nc3nc(C)c(C)c(=O)[nH]3)nc2c1 | 8.1% | 2.82µM* | -4.3% | 5.01µM* | -15.6% | 15.1%
COc1cc([N+](=O)[O-])cc(/C=N/NC(=O)c2cc(C)nc3ccccc23)c1O | 13.2% | 12.6µM* | 8.7% | 5.62µM* | 1.9% | 8.0%
Cc1ccc2nc(SCc3nc(-c4ccccc4C)no3)[nH]c2c1 | . | . | 1.1% | . | -4.8% | -1.1%
COc1cc(C(=S)N2CCOCC2)ccc1OC(=O)c1ccc([N+](=O)[O-])cc1[N+](=O)[O-] | -23.4% | 12.6µM* | 1.7% | ? | 0.6% | .
CC(C)(C)OC(=O)N[C@@H](Cc1ccccc1)c1nnc(S(=O)(=O)Cc2cccc(F)c2)o1 | 7.94µM* | 4.47µM* | 0.4% | 4.47µM* | -1.1% | -2.9%
CC(C)(C)c1cc(C(=O)NNC(=O)Nc2cccc(Cl)c2)n(Cc2ccccc2)n1 | 16.7% | -12.5% | 18.8% | 37.4% | . | -1.4%
CC(C(=O)Nc1ccc(C(=O)O)c(O)c1)N1C(=O)/C(=C\c2ccco2)SC1=S (stereo not drawn) | 50.1µM* | -8.2% | -0.4% | -8.2% | 1.1% | .
Cc1cc(O)ccc1N/C=C(\C#N)c1nc2ccccc2o1 | -14.1% | -12.6% | ? | 14.1% | 17.8µM* | -1.0%
COc1ccc2c(C)cc(N3CCOCC3)nc2c1 | -2.8% | 14.4% | -0.1% | 24.1% | ? | -1.2%
Cc1ccc2nc(-c3ccc(NC(=O)c4ccccc4S(C)(=O)=O)cc3)sc2c1 | . | . | 10.6% | . | 4.0% | 0.0%
CCOC(=O)N1CCN(c2ncnc3c2[nH]c2ccc(F)cc23)CC1 | 19.3% | 7.08µM* | 2.7% | ? | ? | -1.1%
O=C(NC1CCCC1)c1cn(C2CCCN(Cc3ccc4c(c3)OCCO4)C2)nn1 (stereo not drawn) | . | . | 0.4% | . | . | .
SMILES | Sfp PPTase inh | Gal4-VP16 FLuc | PINK1 expr mod | RORg inh | ClpP mod | Epigenetic reg
O=C(N/N=C/c1ccc([N+](=O)[O-])o1)c1cc2ccccc2o1 | 7.2% | ? | 0.9% | ? | 2.2% | -0.4%
Cc1ccc(N2C(=O)C3C4C=CC(CNC(=S)Nc5cccc(Cl)c5)(O4)C3C2=O)cc1 (stereo not drawn) | 35.5µM* | 12.6µM* | 6.7% | ? | 0.2% | ?
CSc1ccc(-c2sc(Nc3cccc4ccccc34)n[n+]2-c2ccccc2)cc1 | 50.1µM* | ? | -0.5% | ? | 3.2% | .
O=C(CCN1C(=O)S/C(=C\c2cccs2)C1=O)NC1=NCCS1 | -7.2% | 17.8µM* | 0.1% | ? | -6.2% | 0.0%
COc1ccc(C(CC(=O)O)c2cc(OC)c(OC)c(OC)c2)cc1OC (stereo not drawn) | . | . | -0.8% | . | 31.6µM* | .
CCN(Cc1ccccc1)S(=O)(=O)c1ccc(F)cc1 | 3.0% | -1.5% | 0.0% | 2.1% | -1.7% | .
Nc1nonc1C(=O)NCCN=Cc1ccccc1O | 89.1µM* | -2.8% | 0.7% | -13.8% | -1.6% | -0.9%
CCN(CC)Cc1nc2c(c(=O)[nH]1)C(CC)(CC)Cc1ccccc1-2 | 2.7% | 5.01µM* | ? | 1.58µM* | -2.2% | .
O=C(c1ccc(F)cc1)[C@@H]1[C@@H](C(=O)c2ccccc2)[C@@]2(C(=O)Nc3ccccc32)[C@H]2c3ccccc3C=CN12 | 1.6% | 24.4% | . | -15.4% | . | -1.1%
CCOC(=O)c1sc2nc(C)nc(NCc3ccc(F)cc3)c2c1C | -20.8% | 0.4% | 26.6% | 62.7% | . | .
CC(C)(C)c1ccc(C(=O)N/C(=C\c2ccco2)C(=O)Nc2ccccc2C(=O)O)cc1 | 50.1µM* | -7.2% | 0.1% | -2.7% | . | .
COc1ccc(OC)c(NC(=O)CCN2CCN(Cc3ccccc3)CC2)c1 | 3.9% | 3.1% | 3.4%[38.3 µM] | 5.4% | -1.1% | 6.3%
C[C@@H](CO)[C@H](/C=C/c1ccccc1)CCO[Si](c1ccccc1)(c1ccccc1)C(C)(C)C | 32.8% | 4.9% | . | 11.0% | . | .
S=C(NCc1ccco1)N1CCN(C/C=C/c2ccccc2)CC1 | 79.4µM* | -0.2% | -0.2% | 12.7% | . | -3.2%
CCNC(=S)N/N=C1\CCCCc2ccccc21 | 5.4% | 3.98µM* | 0.3% | 1.12µM* | 1.2% | 1.1%
O=C(N/N=C/c1ccc(N2CCOCC2)cc1)c1ccc(O)cc1 | 0.0% | ? | 1.3% | 4.47µM* | -23.8% | 1.1%
CC(C)(C)OC(=O)CNC(=O)c1nc[nH]c1C(=O)NCc1ccccc1 | 11.7% | ? | 1.5% | 7.08µM* | -4.6% | .
CC(C)c1ccc(NC(=S)NCCc2c[nH]c3ccccc23)cc1 | 13.9% | ? | 21.2% | 10µM* | -2.0% | 0.9%
COc1ccc(C2=Nn3c(nnc3-c3ccccc3C)SC2)cc1OC | 5.0% | -3.2% | . | -11.2% | . | .
O=C(O)c1ccc(N2CC3CC(C2)c2cccc(=O)n2C3)c(NC(=S)Nc2ccc(Cl)cc2Cl)c1 (stereo not drawn) | 50.1µM* | -6.6% | -0.3% | 8.3% | . | -2.8%
